# HCMV inh – human cytomegalovirus inhibition. HFF cells, HCMV-luciferase reporter, 72 h; stronger effect = lower value. activity change, negative = inhibition, % at 57.5 µM. actives 4.5% (n = 410,000); in the data active = activity change below about -60%; inconclusive = no clear call, values can overlap the other calls; inactive = above about -39%
#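 HFF cells seeded 16 h at 37C, treated with compounds, infected with luciferase-reporter HCMV at MOI 1 PFU/cell; luciferase read at 72 h post infection, normalized to buffer-only and Salinomycin controls.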
# LASV entry inh – blocks Lassa virus binding to or entry into cells; Lassa virus pseudotype entry inhibition, cell reporter; actives 1.2% (n = 300,000); Potency, µM (top dose mostly 37.9 µM), actives largely listed as inhibitors; AID 540256; calls by dose curve; tested in HEK293 cells; also: nearly all actives have a fitted effect of over 50% in size
# Marburg entry inh – blocks Marburg virus binding to or entry into cells. Marburg virus pseudotyped entry inhibition, cell reporter. Potency, µM (highest dose often 37.8 µM), most hits filed as inhibitors. actives 1.8% (n = 300,000). AID 540276; calls by dose curve; tested in HEK293 cells
# FMDV inh – blocks foot and mouth disease virus; FMDV antiviral cell-based qHTS; Potency, µM (highest dose often 57.9 µM), most hits filed as inhibitors; actives 1.2% (n = 410,000); calls by dose curve; tested in HEK293T cells; also: read-out not given here; nearly all actives have a fitted effect of over 45% in size
# HCV inhibitor – blocks hepatitis C virus. Huh7.5.1 HCVcc-Cre infection, luciferase reporter, 44 h. actives 3.4% (n = 340,000). Potency, µM (doses to about 41.8 µM), actives largely listed as inhibitors; active = well fitted inhibition curve with a large enough effect; inconclusive = small, poorly fitted or top-dose-only effect, or another doubt; inactive = no such curve, though single readings can be large or run the other way
#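 HCVcc-Cre virus at an moi near 0.5 was added right after compound to cells cultured 4 h from seeding (1,000 cells/well). Luciferase activity was determined 44 h later, 15 min after substrate addition at RT.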
# SARS PLP yeast – blocks SARS-CoV papain-like protease in a yeast assay | S. cerevisiae expressing SARS-CoV PLpro, growth rescue | Potency, µM (titrated, usually from 32.9 µM), actives largely listed as activators | actives 0.19% (n = 330,000) | AID 485353; calls by dose curve; also: nearly all actives have a fitted effect of over 55% in size
# Numbers stand for hits; 0 = inactive; ? = inconclusive; - = no result given; + = active, no number; ! = not active in a repeat; [ ] = another dose, or the depositor's remark. An excerpt weighted towards active compounds, which were near 8% of everything screened.
SMILES,HCMV inh,LASV entry inh,Marburg entry inh,FMDV inh,HCV inhibitor,SARS PLP yeast
Cc1ccc(Cl)cc1N1CCN(C(=O)C2CCN(S(=O)(=O)c3ccc4c(c3)oc(=O)n4C)CC2)CC1,+,0,-,?,-,-
CCOC(=O)N1CCc2c(sc(NCc3cc(OC)c(OC)cc3OC)c2C(=O)Nc2ccc(OCC)cc2)C1,0,0,-,0,-,-
Cc1cc(C(=O)CSc2nc(N)cc(=O)[nH]2)c(C)n1CC1CCCO1 (centres undefined),0,0,0,?,?,0
Cn1nc(C(=O)Nc2nc(-c3ccc(F)cc3)cs2)ccc1=O,?,-,-,?,?,0
CCNc1ncc2nc(C)c(=O)n(CCC#N)c2n1,-,-,-,0,-,-
Cn1c(=O)oc2cc(S(=O)(=O)N3CCC(C(=O)N4CCN(c5ccc(F)cc5)CC4)CC3)ccc21,-61,-,-,0,0,0
O=C1CC(N2CCN(c3ccc(O)cc3)CC2)C(=O)N1Cc1cccs1 (centres undefined),0,?,0,0,0,0
COc1ccc(NC(=O)c2cc(-c3ccncc3)nc3ccc(Br)cc23)cc1OC,-90,0,?,0,13µM,0
O=C(NCCc1ccccc1)c1ccc2c(c1)OCO2,-78.7,1.12µM,1.26µM,7.94µM,0,0
N#Cc1c(NC(=O)CSc2ncn[nH]2)sc2c1CCCCC2,-64,0,0.46µM,8.9µM,?,0
Cc1oc(-c2ccccc2)nc1Cn1cccc1C1=NC(c2ccccc2)CO1 (centres undefined),0,?,20µM,?,?,0
COC(=O)[C@]12C[C@H](CC(=O)NCc3cccs3)C(=O)N(Cc3ccccc3)C1=C[C@H](C(C)C)O[C@@H]2C1CC1,-71,-,-,-,-,-
COc1ccc(Oc2ccc(/C=N/NC(=O)c3cccnc3)cc2[N+](=O)[O-])cc1,-80.3,-,0,0,?,0
CC[C@H]1Nc2ccc(OC)cc2[C@@H](NS(C)(=O)=O)[C@@H]1C,0,-,-,-,-,-
CCC(C)NCCOCCOc1ccccc1-c1ccccc1 (centres undefined),0,?,?,0,13µM,0
Cc1ccccc1C(=O)c1c[nH]c(C(=O)N2CCN(c3ccccc3F)CC2)c1,0,?,?,?,?,0
COCCNC(=O)CSc1nc(-c2cc(OC)c(OC)c(OC)c2)[nH]c1-c1ccc(Cl)cc1,0,0,?,0,-,-
Cc1cc(NC(=O)c2ccno2)no1,0,-,-,0,0,0
CN(CC1CCCO1)S(=O)(=O)c1ccc(C(=O)Nc2nc3cc4c(cc3s2)OCO4)cc1 (centres undefined),-85,-,-,0,?,0
O=C(O)c1ccc(N/N=C/c2cccc(C(F)(F)F)c2)cc1,0,-,-,0,0,0
COC(=O)c1c(NC(=O)c2ccc(OC)cc2OC)sc2c1CCCCC2,0,0,0,0,-,-
COc1ccc(NC(=O)CN(C)C(=O)c2cn(-c3ccccc3)nc2-c2ccc(F)cc2)cc1,0,-,-,0,11.2µM,0
COc1ccc(OC)c2c(=S)c3ccccc3[nH]c12,-,-,-,0,-,-
CCn1c(SCc2ccc(C#N)cc2)nnc1-c1ccc(S(=O)(=O)N2CCCCC2)cc1,-69.9,?,0,?,7.94µM,0
CC1CCCN(S(=O)(=O)c2cc3c4c(c2)CCN4C(=O)CC3)C1 (centres undefined),0,?,0,0,0[8.37 µM],0
SMILES,HCMV inh,LASV entry inh,Marburg entry inh,FMDV inh,HCV inhibitor,SARS PLP yeast
CCOc1cc(Br)c(CN2C(=O)NC3(CCCCCC3)C2=O)cc1OCC,0,-,11µM,?,0,0
CC(/C=N\NC(=O)c1ccc2c(c1)OCO2)c1ccccc1 (centres undefined),0,-,-,0,0,0
O=C(NCCc1ccc2c(c1)OCCO2)c1cc(F)cc(F)c1,?,?,0,0,?,0
CN(C)c1ccc(N=Nc2ccccc2C(=O)OCC(=O)N2CCCC2)cc1,0,0,0,0,?,0
CCCN(CC(=O)Nc1ccccc1C)C(=O)C1CCN(c2ncnc3sc(C)c(C)c23)CC1,0,?,?,?,?,0
CN1C(C(=O)Nc2cccc(O)c2)=CC(c2ccco2)=NS1(=O)=O,-63!,0,?,0,0,0
CC1(C)CC(=O)C(C=NCCN2CCN(CCc3ccccc3)CC2)=C(O)C1,0,0,?,0,11.2µM,0
NNC(=O)C1C(O)CCC2CN3CCc4c([nH]c5ccccc45)C3CC21 (centres undefined),-100.3,0,?,0,0,-
Cc1ccc(C(=O)NC(=C(Cl)Cl)S(=O)(=O)c2ccccc2)cc1,-70,?,?,?,11µM,0
COc1ccc(C)c2sc(N(CCN(C)C)C(=O)/C=C/c3cccs3)nc12,?,-,-,0,14µM,0
CCCc1cc2c(=O)c(-c3ccc4c(c3)OCCO4)coc2cc1OC(=O)c1ccco1,0,0,?,0,0,0
CCOc1ccccc1NC(=O)CSc1nccn1-c1ccc(Cl)cc1,-72.4,0,-,0,-,-
CCN(CC)S(=O)(=O)c1cccc(C(=O)NC(Cc2c[nH]c3ccccc23)c2nnc3n2CCC3)c1 (centres undefined),-61,?,0,0,0,0
COc1ccc(S(=O)(=O)N2CCOCC2)cc1Br,0,0,0,0,0,0
Cc1ccc(S(=O)(=O)N2CCC(C(=O)OCC(=O)N3CCCC(C)C3)CC2)cc1C (centres undefined),0,0,0,0,0,0
C=C(C)COc1ccc(-c2[nH]ncc2-c2ccccc2OC)c(O)c1,0,?,7.9µM,0,?,0
CCCCn1c(NC(=O)c2ccco2)c(C(=O)OCC)c2nc3ccccc3nc21,-69,0,0,-,0,0
O=C(CSc1nnc(-c2cccnc2)o1)Nc1ccc(F)cc1,-76.1,-,-,0,-,-
CC(Sc1nc(N)cc(=O)[nH]1)C(=O)Nc1sc2c(c1C#N)CCCC2 (centres undefined),-66,?,?,?,?,0
COc1ccc(OC)c2sc(N(CCN(C)C)C(=O)/C=C/c3cccs3)nc12,-85,?,?,0,?,0
CCOC(=O)c1ccccc1Nc1cn(C(C)=O)c2ccccc12,0,?,0,0,0,0
O=c1cnc2ccccc2n1Cc1ccc(Br)cc1,0,0,0,0,?,0
C[C@H](CO)N1C[C@H](C)[C@H](CN(C)Cc2ccc(Oc3ccccc3)cc2)Oc2cc(Br)ccc2S1(=O)=O,-109,-,-,0,-,-
COc1cccc(-c2nc(S(=O)(=O)c3ccc(C)cc3)c(N3CCCCC3)o2)c1,0,?,0,0,-,-
CCCCCCCCCCCCCCCC[n+]1ccc(C(N)=O)cc1,-86,?,0,?,0,0
CCN(CC)CCNc1nc2c(c(=O)n(C)c(=O)n2C)n1C/C=C(/C)Cl,0,?,?,0,0,0
COCCC(=O)N1CCc2ccc(NC(=O)c3ccc(C(F)(F)F)cc3)cc2C1,-65,-,-,?,10µM,0
COc1ccc(C2(c3ccc(OC)cc3)NC(=O)N(CC(=O)Nc3ccc(OC(F)F)cc3)C2=O)cc1,0,?,?,?,13µM,0
COC(=O)C(C)N1C(=O)S/C(=C/c2cc(C)n(C(C)C)c2C)C1=O (centres undefined),0,0,?,0,10µM,0
O=C(Oc1ccc([N+](=O)[O-])cc1)N1CCC(N2CCCCC2)CC1,?,0,0,0,0[8.37 µM],0

# From PubChem BioAssay
